# PLC-beta3 inh = blocks human PLC-beta3 enzyme activity | Q01970 | Purified PLC-beta3, fluorogenic substrate, fluorescence | inhibition, % at 12.2 µM | hit rate 0.18% among 370,000 | AID 720704; in the data active = inhibition above about 11%;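 note: 0% = median of compound wells on plate and 100% = full blocker control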
# MBD2 DNA inh = inhibitors of human MBD2 binding to methylated oligonucleotide; Q9UBB5; TR-FRET; inhibition, % at 4.4 µM; hit rate 0.31% among 370,000; AID 686964; in the data active = inhibition above about 13%
# LEDGF integ inh = blocks HIV-1 LEDGF/p75-dependent DNA integration; TR-FRET IN-LEDGF/p75 DNA integration, Eu/Cy5; inhibition, % at 3.7 µM; hit rate 0.64% among 370,000; AID 743269;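 active = inhibition above the screen-wide mean plus 3 SD, cut at about 13% in these data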;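 note: signal is the Cy5 over europium emission ratio at 671 and 618 nm; 0% = plate median of compound wells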
# UHRF1 binding = UHRF1 methyl-DNA binding inhibition | Q96T88 | UHRF1 binding to methylated oligo, TR-FRET | inhibition, % at 4.4 µM | hit rate 0.75% among 370,000 | AID 687016; in the data active = inhibition above about 21%;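 note: UHRF1 SRA domain binding a hemimethylated CpG hairpin DNA probe; 0% = median of test compound wells and 100% = reference inhibitor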
# PLCg1 inh = inhibitors of human phospholipase C gamma1 | purified PLC-gamma1, fluorogenic substrate, fluorescence | hit rate 0.84% among 370,000 | P19174 | inhibition, % at 12.2 µM
# PLCg1 ctr = counter-screen for PLC-beta3 inhibitors: inhibitors of human PLC-gamma1; shares compounds with PLCg1 inh; purified PLC-gamma1, fluorogenic substrate, fluorescence; inhibition, % at 12.3 µM; hit rate 3.1% among 3,300
# PLCbeta3 conf = human PLC-beta3 inhibition, confirmation; shares compounds with PLCg1 inh; purified PLC-beta3, fluorogenic substrate fluorescence; inhibition, % at 12.3 µM; hit rate 1% among 3,300; in the data active = inhibition above about 11%
# * = called active by the depositor; . = no result given. Most compounds without a hit are left out; they make up all but 2.3% or so of the library. Cut-off read from the data, not from the text of the source, unless noted: active = inhibition above about 9.5%; inactive = the rest.
SMILES,PLC-beta3 inh,MBD2 DNA inh,LEDGF integ inh,UHRF1 binding,PLCg1 inh,PLCg1 ctr,PLCbeta3 conf
COc1ccc(NS(=O)(=O)Cc2ccccc2Cl)cn1,3,-1,3,1,12*,-1,5
CCCC[C@H]1C2CC(OC(=O)Nc3ccccc3)C(C2)[C@H]2CCCCN21 (some centres not stated),-1,-2,-4,-1,0,.,.
COC(=O)[C@@H]1C[C@@]2(c3ccccc3)c3ccccc3N(S(=O)(=O)c3ccccc3)[C@H]2N1C(=O)CNC/C=C(\C)CCC=C(C)C,-1,1,-2,1,0,.,.
CCn1c(SCC(=O)c2ccc(-c3ccccc3)cc2)nnc1-c1ccccc1OC,-5,-5,6,-3,1,.,.
CC(C)(C)C1CCC(=O)N(CCC#N)CC1 (configuration not stated),7,1,-1,0,11*,-4,0
Cc1ccc(C(=O)NNC(=O)CSc2nc(N)cc(N)n2)cc1,-7,-5,1,-1,-6,.,.
C/C(C=NNC(=O)CSc1nnc(-c2ccc(Cl)cc2)n1-c1ccccc1)=C\c1ccccc1,7,-2,6,3,9,.,.
CCC(NC(=O)c1ccc2c(c1)c(C)c(C)n2Cc1ccc(-c2ccccc2C#N)cc1)c1ccccc1 (configuration not stated),-13,7,-4,4,2,.,.
CCOc1ccc(-n2nnnc2SCC(=O)Nc2cccc(O)c2)cc1,4,-1,-1,0,13*,-3,-3
O=C(CNC(c1ccccc1)c1ccccc1)Nc1c(F)cccc1F,4,-5,1,7,2,.,.
O=C(CSc1nnc(-c2cccnc2)n1-c1ccccc1)Nc1cccc2ccccc12,5,2,-4,2,2,.,.
Cc1cc(C(=O)NC(=S)Nc2cccc(C(=O)O)c2C)ccc1[N+](=O)[O-],5,0,5,4,9.8*,4,1
O=C(CN1C(=O)c2ccccc2C1=O)NCc1ccccn1,5,1,0,1,1,.,.
CCOc1ccc(Cc2nc(C)c(CC(=O)N3CCOCC3)c(=O)[nH]2)cc1,3,-1,0,4,11*,-5,-3
COC(=O)[C@]12C[C@H](CC(=O)N3CCCCC3)C(=O)N(Cc3ccccc3)C1=C[C@H](C(C)C)O[C@@H]2C1CC1,13*,2,5,2,8,-5,-3
O=C(Nc1nn[nH]n1)C12CC3CC(CC(C3)C1)C2,3,3,5,2,10*,-4,1
Cc1ccc(-n2c(SCC(=O)Nc3ccc(OCc4ccccc4)cc3)nnc2-c2cnccn2)cc1,4,1,4,1,8,.,.
COc1cc(C(=O)OCC(=O)c2c[nH]c3ccccc23)ccc1OCC(=O)N1CCOCC1,3,-2,-2,4,-3,.,.
Cc1cc(/C=N/NC(N)=S)c(C)n1-c1ccc(Br)cc1,-18,-3,4,-9,-8,.,.
Nc1nc(Nc2ccccc2)nc(NCc2ccco2)c1[N+](=O)[O-],6,4,0,1,7,.,.
CCc1nc2sc3c(c2c(=O)n1N)CCC3,1,-8,1,-2,11*,-3,-3
O=C1CCCC/C1=C\Nc1ccc(O)cc1,-55,-7,11,-4,-42,.,.
CC(O)c1nc2ccccc2n1CC(=O)N1CCN(c2ccccc2)CC1 (configuration not stated),4,-2,1,3,11*,-6,-3
CCSc1cc(C)nc2ncnn12,14*,-5,3,2,13*,-13,-6
O=C(Oc1ccc(Br)cc1C(=S)N1CCCC1)c1ccccc1F,2,-3,9,2,13*,-4,-3
SMILES,PLC-beta3 inh,MBD2 DNA inh,LEDGF integ inh,UHRF1 binding,PLCg1 inh,PLCg1 ctr,PLCbeta3 conf
Cc1ccc(C2CCC3(CCC(=O)N3CCOC(=O)Nc3ccc(F)cc3)CC2)cc1 (configuration not stated),-2,5,1,0,1,.,.
CCOC(=O)c1cc(-c2ccco2)nn1-c1ccc(C)cc1,-8,-1,-2,-1,-7,.,.
COc1cc(C)c(C)cc1S(=O)(=O)N1CCN(Cc2ccc3c(c2)OCO3)CC1,11*,-5,0,0,10*,-4,-1
CCCCCn1c(C(C)NC(=O)CCC)nc2ccccc21 (configuration not stated),14*,3,8,0,7,-6,-1
CCOc1ccc(CC2S/C(=N/c3ccccn3)NC2=O)cc1 (configuration not stated),-1,-3,1,1,11*,-7,-5
CCOC(=O)C1CCN(Cc2ccc(O)c(OC)c2)CC1,3,0,2,2,12*,-1,0
CC(=O)Nc1ccc(S(=O)(=O)NCc2cn3ccsc3n2)cc1,11*,-3,7,3,11*,-10,-1
FC(F)(F)c1cc(CNC2CCC23CCCCC3)ccc1Cl (configuration not stated),4,-7,3,-1,1,.,.
Cc1ccc(S(=O)(=O)N=C2SCCCS2)cc1,3,1,-3,1,9.9*,-3,1
Cc1cnn(-c2ccccc2)c1NC(=O)COCc1ccccc1,6,-3,2,1,4,.,.
CC(C)(C)C1CCC(=O)N(CCSc2ccccc2)CC1 (configuration not stated),6,-3,7,5,13*,-6,0
COc1cccc(CSc2nnc(-c3ccncc3)n2N)c1,-1,3,-4,-2,3,.,.
CC[C@]12c3[nH]c4ccc(Cl)cc4c3CCN1C(=O)[C@@H](CC(=O)NCCN1CCOCC1)C[C@@H]2C(=O)N1CCN(C(=O)c2ccco2)CC1,10,-2,5,-1,13*,-8,-2
CC(=O)NC1CCCCN(Cc2cccc(F)c2)C1=O (configuration not stated),1,2,-1,-1,1,.,.
O=C(Nc1ccc(Cl)c(Cl)c1)Nc1ccc(Br)cc1F,12*,-5,4,2,8,0,-2
Cc1cc(=O)[nH]c(N2CCCC2)n1,5,-1,0,7,12*,-9,-3
Cc1ccc(CN(C)C(=O)CN2C(=O)NC(c3ccccc3)(c3ccccc3)C2=O)c(C)c1,-1,2,2,3,11*,3,-5
Clc1ccc2nc(CN3CCCCCC3)cn2c1,0,0,2,0,0,.,.

# Source: PubChem BioAssay (The Scripps Research Institute Molecular Screening Center)
